# Assay results from PubChem BioAssay (EPA / NIEHS).
# Several values for one entry are separate records, joined by “and”; a condition that tells them apart may be missing. Equal values may be shown once. Records with an inconclusive call do not appear. Some structures have more than one record in an assay (separate samples or runs), and their calls can disagree. Activity calls are given as the source filed them. Rule for the calls: active = hit-call score of the fitted dose curve at least 0.9, where 1 is the maximum; inconclusive = response in the unintended direction; inactive = score below 0.9.
# Tests used:
# [1] = TOX21_p53_BLA_p2_viability: Viability Assessment in the Tox21 HCT-116 p53 Agonism Beta-lactamase Assay, Phase 2 (AID 2283591);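 note: actives lower the ATP signal meaning cytotoxicity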
# Procedure, shortened: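 Cytotoxicity readout: CellTiter-Glo ATP luminescence, 30 min at room temperature, after the beta-lactamase read. Cells were HCT116 exposed 16 h at 37C to compounds pin-transferred at 217-fold dilution from DMSO stocks.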
# [2] = biological target: Cellular tumor antigen p53 (Homo sapiens) (UniProt P04637); assay: TOX21_p53_BLA_p2_ratio: Tox21 HCT-116 p53 Agonism Beta-lactamase Assay, Ratio, Phase 2 (AID 2283592)
# Sequence of Cellular tumor antigen p53 (Homo sapiens) (P04637 whole entry, looked up): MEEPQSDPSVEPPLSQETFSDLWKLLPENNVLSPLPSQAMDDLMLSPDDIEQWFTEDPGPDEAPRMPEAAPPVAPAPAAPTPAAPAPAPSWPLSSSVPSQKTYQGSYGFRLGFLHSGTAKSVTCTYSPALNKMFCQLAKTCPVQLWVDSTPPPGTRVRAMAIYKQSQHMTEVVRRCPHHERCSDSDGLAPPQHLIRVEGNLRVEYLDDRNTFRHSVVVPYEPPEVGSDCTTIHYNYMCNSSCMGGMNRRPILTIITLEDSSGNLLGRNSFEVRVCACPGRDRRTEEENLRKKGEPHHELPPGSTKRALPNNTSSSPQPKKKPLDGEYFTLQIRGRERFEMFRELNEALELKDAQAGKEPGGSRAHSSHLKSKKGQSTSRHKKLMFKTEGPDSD
# Procedure, shortened: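 Gain-of-signal p53 agonism was scored from the beta-lactamase FRET ratio (460/530 nm, 405 nm excitation) in HCT116 cells treated 16 h at 37C, 5% CO2, with DMSO serving as negative control and baseline.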
# [3] = biological target: Cellular tumor antigen p53 (Homo sapiens) (UniProt P04637); assay: TOX21_p53_BLA_p3_ratio: Tox21 HCT-116 p53 Agonism Beta-lactamase Assay, Ratio, Phase 3 (AID 2283596)
# Procedure, shortened: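 HCT116 p53-bla cells (4000/well) given compound in DMSO (217-fold dilution) after 5 h, incubated 16 h at 37C. CCF4-AM substrate 2 h at room temperature; 460/530 nm emission ratio, gain fitted against DMSO.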
# [4] = biological target: Cellular tumor antigen p53 (Homo sapiens) (UniProt P04637); assay: TOX21_p53_BLA_p5_ratio: Tox21 HCT-116 p53 Agonism Beta-lactamase Assay, Ratio, Phase 5 (AID 2283599)
# Procedure, shortened: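 Beta-lactamase reporter ratio (blue 460 nm over green 530 nm, 405 nm excitation) after 2 h CCF4-AM loading, in HCT-116 cells exposed 16 h at 37 C to compounds pinned at 217-fold dilution. Increases relative to DMSO baseline scored.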
# [5] = biological target: Cellular tumor antigen p53 (Homo sapiens) (UniProt P04637); assay: TOX21_p53_BLA_p4_ratio: Tox21 HCT-116 p53 Agonism Beta-lactamase Assay, Ratio, Phase 4 (AID 2283601)
# Procedure, shortened: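 Signal is the blue/green (460nm/530nm) ratio of cleaved versus uncleaved CCF4-AM substrate, read after 2 h substrate loading. Cells were HCT116 carrying the p53-responsive beta-lactamase reporter, dosed 16 h at 37C, 5% CO2; CellTiter-Glo measured in parallel.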
# [6] = TOX21_p53_BLA_p4_viability: Viability Assessment in the Tox21 HCT-116 p53 Agonism Beta-lactamase Assay, Phase 4 (AID 2283597);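 note: hits lower the luminescence signal meaning cytotoxicity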
# Procedure, shortened: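 Following a 16 h exposure at 37C, the treated HCT116 wells were first read for the FRET ratio. They were then lysed with CellTiter-Glo, and ATP luminescence was recorded after 30 min at room temperature.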
# [7] = TOX21_p53_BLA_p5_viability: Viability Assessment in the Tox21 HCT-116 p53 Agonism Beta-lactamase Assay, Phase 5 (AID 2283600)
# Procedure, shortened: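 After the 460/530 nm beta-lactamase measurement, the wells received an ATP-detection luciferase reagent; signal was read 30 min later at RT. Compound treatment lasted 16 h on cells pre-incubated 5 h post-seeding.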
# [8] = TOX21_p53_BLA_p3_viability: Viability Assessment in the Tox21 HCT-116 p53 Agonism Beta-lactamase Assay, Phase 3 (AID 2283593);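 note: cells exposed to compound for 16 h before reading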
# Procedure, shortened: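 Cellular ATP was quantified by CellTiter-Glo luminescence, read after 30 min at room temperature. Beforehand, HCT116 cells (4000/well) received compound 5 h post-seeding, 217-fold diluted from DMSO, then incubated 16 h at 37C.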
# PGR (gene 5241) [9] = biological target: PGR (gene 5241) (UniProt P06401); assay: TOX21_PR_BLA_Followup_Antagonist_ratio: Tox21 HEK293 Progesterone Receptor (PR) Antagonism Beta-lactamase Follow-Up Assay, Ratio (AID 2283934);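 note: PR-UAS-bla HEK293T cells stimulated with 1 nM R5020 agonist for 16 hr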
# Sequence of PGR (gene 5241) (P06401 whole entry, looked up): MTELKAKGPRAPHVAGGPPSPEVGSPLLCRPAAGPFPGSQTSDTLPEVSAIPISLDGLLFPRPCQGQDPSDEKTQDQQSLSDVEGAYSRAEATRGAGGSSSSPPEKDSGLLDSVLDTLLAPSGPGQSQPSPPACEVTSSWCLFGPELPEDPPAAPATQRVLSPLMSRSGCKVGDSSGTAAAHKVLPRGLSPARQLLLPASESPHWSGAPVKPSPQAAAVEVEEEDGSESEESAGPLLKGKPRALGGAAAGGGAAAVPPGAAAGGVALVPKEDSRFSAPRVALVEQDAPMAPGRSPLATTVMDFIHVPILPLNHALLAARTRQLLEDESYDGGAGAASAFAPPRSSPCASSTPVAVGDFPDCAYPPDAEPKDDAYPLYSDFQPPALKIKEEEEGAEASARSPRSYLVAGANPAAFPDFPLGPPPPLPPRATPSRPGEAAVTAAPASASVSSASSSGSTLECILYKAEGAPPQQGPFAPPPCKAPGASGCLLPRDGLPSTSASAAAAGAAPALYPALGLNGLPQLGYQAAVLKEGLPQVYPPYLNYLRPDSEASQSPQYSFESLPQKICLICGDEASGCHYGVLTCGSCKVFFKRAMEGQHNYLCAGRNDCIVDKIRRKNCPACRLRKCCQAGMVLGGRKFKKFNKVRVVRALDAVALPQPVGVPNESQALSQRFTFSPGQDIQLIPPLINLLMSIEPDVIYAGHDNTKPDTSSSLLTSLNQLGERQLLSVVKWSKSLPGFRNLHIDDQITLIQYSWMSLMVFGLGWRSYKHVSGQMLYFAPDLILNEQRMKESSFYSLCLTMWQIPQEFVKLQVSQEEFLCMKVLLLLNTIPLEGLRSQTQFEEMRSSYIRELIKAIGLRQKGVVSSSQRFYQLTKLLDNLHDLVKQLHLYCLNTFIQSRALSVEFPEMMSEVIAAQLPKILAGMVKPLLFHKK
# Procedure, shortened: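 Antagonist mode used 1 nM R5020 (final) as agonist on a beta-lactamase reporter line in HEK293T cells. Activity was taken from the substrate cleavage ratio after 16 hr exposure.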
# [10] = TOX21_PR_BLA_Followup_Agonist_viability: Viability Assessment in the Tox21 HEK293 Progesterone Receptor (PR) Agonism Beta-lactamase Follow-Up Assay (AID 2283935);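 note: signal loss means lower viability so actives are cytotoxic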
# Procedure, shortened: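 Multiplexed viability counter-screen: ATP-coupled luciferase signal measured after 30 min at room temperature, following 16 hr compound treatment of PR-UAS-bla HEK293T cells grown in charcoal-stripped serum.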
# [11] = TOX21_PR_BLA_Followup_Antagonist_viability: Viability Assessment in the Tox21 HEK293 Progesterone Receptor (PR) Antagonism Beta-lactamase Follow-Up Assay (AID 2283936);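 note: hits lower the luminescence signal meaning cytotoxicity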
# Procedure, shortened: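 PR-UAS-bla HEK293T cells (3,000/well, 2% charcoal-stripped FBS) given compound plus R5020 agonist, 16 h at 37C. CellTiter-Glo added after bla read, 30 min at room temperature; luminescence loss indicates cytotoxicity.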
# PGR (gene 5241) [12] = biological target: PGR (gene 5241) (UniProt P06401); assay: TOX21_PR_LUC_Followup_Antagonist: Tox21 HEK293 Progesterone Receptor (PR) Antagonism Luciferase Follow-Up Assay (AID 2283938);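 note: curve fitted upward as signal gain over DMSO baseline despite antagonist label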
# Procedure, shortened: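 Luminescence from ONE-Glo was measured 30 min after reagent addition, following 16 h exposure of HEK293-PR-A-luc cells (3,000/well, plated 5 h earlier) to DMSO-dissolved compounds at 37C; DMSO served as baseline.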
# [13] = TOX21_PR_LUC_Followup_Antagonist_viability: Viability Assessment in the Tox21 HEK293 Progesterone Receptor (PR) Antagonism Luciferase Follow-Up Assay (AID 2283940)
# Procedure, shortened: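 Cellular ATP, measured with luciferase-coupled CellTiter-Glo, served as the viability endpoint after HEK293-PR-A-luc cells were exposed to test compounds for 16 h at 37C.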
smiles,measurement,setting,value
COC(=O)C(Br)CBr (stereo not drawn),outcome,[1],inactive
same,outcome,[2],inactive
same,AC50,[3],48 µM (active)
same,outcome,[4],inactive
same,outcome,[5],inactive
CCN(C)N=O,outcome,[1],inactive
same,outcome,[2],inactive
same,outcome,[3],inactive
same,outcome,[6],inactive
same,outcome,[4],inactive
same,outcome,[5],inactive
COP(=S)(OC)Oc1ccc([N+](=O)[O-])cc1Cl,outcome,[1],inactive
same,outcome,[2],inactive
same,outcome,[3],inactive
same,outcome,[6],inactive
same,outcome,[7],inactive
same,outcome,[5],inactive
OCC(Br)CBr (stereo not drawn),outcome,[1],inactive
same,outcome,[2],inactive
same,outcome,[3],inactive
same,outcome,[6],inactive
same,outcome,[7],inactive
same,outcome,[5],inactive
O=[N+]([O-])c1cccc(O)c1,outcome,[1],inactive
same,outcome,[2],inactive
same,outcome,[6],inactive
same,outcome,[4],inactive
same,outcome,[7],inactive
O=C(CCl)c1ccc(Oc2ccc(C(=O)CCl)cc2)cc1,outcome,[1],inactive
same,AC50,[2],43.4 µM (active)
same,outcome,[3],inactive
same,outcome,[6],inactive
same,outcome,[4],inactive
same,AC50,[5],41.9 µM (active)
C=CCC1([C@@H](C)CCC)C(=O)NC(=O)NC1=O,outcome,[1],inactive
same,outcome,[2],inactive
same,outcome,[6],inactive
same,outcome,[4],inactive
same,outcome,[7],inactive
Clc1ccc2c(c1)C(c1ccccc1)=NCc1nncn1-2,outcome,[1],inactive
same,outcome,[2],inactive
same,outcome,[3],inactive
same,outcome,[7],inactive
same,outcome,[5],inactive
CN1CCN(C(=O)O[C@H]2c3nccnc3C(=O)N2c2ccc(Cl)cn2)CC1,outcome,[1],inactive
same,outcome,[2],inactive
same,outcome,[3],inactive
same,outcome,[6],inactive
same,outcome,[7],inactive
same,outcome,[5],inactive
Cn1c(N)nc2c3cccnc3ccc21,outcome,[1],inactive
same,outcome,[2],inactive
same,outcome,[3],inactive
same,outcome,[6],inactive
same,outcome,[4],inactive
same,outcome,[5],inactive
CCCSc1cc(OC)c(CCN)cc1OC,outcome,[1],inactive
same,AC50,[2],26.1 µM (active)
same,AC50,[3],48 µM (active)
same,AC50,[4],43.7 µM (active)
same,outcome,[7],inactive
same,AC50,[5],24.4 µM (active)
ClCC1CO1 (stereo not drawn),outcome,[1],inactive
same,outcome,[2],inactive
same,outcome,[6],inactive
same,outcome,[4],inactive
same,outcome,[5],inactive
CC(Cl)Cl,outcome,[1],inactive
same,outcome,[2],inactive
same,outcome,[5],inactive
O=[N+]([O-])CCO,outcome,[1],inactive
same,outcome,[2],inactive
same,outcome,[6],inactive
same,outcome,[7],inactive
same,outcome,[5],inactive
O=S1(=O)OCCO1,outcome,[1],inactive
same,outcome,[2],inactive
same,outcome,[6],inactive
same,outcome,[4],inactive
same,outcome,[7],inactive
same,outcome,[5],inactive
Cc1ccc2c(C)cccc2c1,outcome,[1],inactive
same,outcome,[2],inactive
same,outcome,[6],inactive
same,outcome,[4],inactive
same,outcome,[7],inactive
same,outcome,[5],inactive
CN(C)CCc1c[nH]c2cccc(OP(=O)(O)O)c12,outcome,[1],inactive
same,outcome,[2],inactive
same,outcome,[4],inactive
NP(N)(=O)NC(=O)c1ccc(F)cc1,outcome,[1],inactive
same,outcome,[2],inactive
same,outcome,[6],inactive
same,outcome,[4],inactive
same,outcome,[7],inactive
same,outcome,[5],inactive
CC(Cl)(Cl)[N+](=O)[O-],outcome,[1],inactive
same,outcome,[2],inactive
same,outcome,[6],inactive
same,outcome,[4],inactive
same,outcome,[5],inactive
CON(C)C(=O)Nc1ccc(Br)cc1,outcome,[1],inactive
same,outcome,[2],inactive
same,outcome,[6],inactive
same,outcome,[5],inactive
CCSC(=O)Cl,outcome,[1],inactive
same,outcome,[2],inactive
same,outcome,[6],inactive
same,outcome,[4],inactive
same,outcome,[7],inactive
same,outcome,[5],inactive
c1ccc(C2(N3CCCC3)CCCCC2)cc1,outcome,[1],inactive
same,AC50,[8],33.1 µM (active)
same,AC50,[3],43.9 µM (active)
same,outcome,[6],inactive
same,outcome,[4],inactive
same,outcome,[7],inactive
CC(=O)C(C)(C)C,outcome,[1],inactive
same,outcome,[2],inactive
same,outcome,[4],inactive
same,outcome,[7],inactive
same,outcome,[5],inactive
COc1ccc2c(C(=O)c3ccc(Cl)cc3)c(C)n(CC(=O)O)c2c1,outcome,[1],inactive
same,outcome,[2],inactive
same,outcome,[6],inactive
same,outcome,[4],inactive
same,outcome,[7],inactive
same,outcome,[5],inactive
COC1CC(=C(c2cccs2)c2cccs2)C[N+](C)(C)C1 (stereo not drawn),outcome,[1],inactive
same,outcome,[2],inactive
same,outcome,[4],inactive
same,outcome,[7],inactive
CCC(=O)OC1(c2ccccc2)CCN(C)CC1,outcome,[1],inactive
same,outcome,[2],inactive
same,outcome,[4],inactive
same,outcome,[7],inactive
C=CC(C)=O,outcome,[1],inactive
same,outcome,[8],inactive
same,outcome,[3],inactive
same,outcome,[6],inactive
same,outcome,[4],inactive
C[C@]12C/C(=C/O)C(=O)C[C@@H]1CC[C@@H]1[C@@H]2CC[C@@]2(C)[C@H]1CC[C@]2(C)O,outcome,[1],inactive
same,AC50,[8],66.6 µM (active)
same,outcome,[8],inactive
same,outcome,[3],inactive
same,AC50,[6],52.8 µM (active) and 34.6 µM (active)
same,outcome,[4],inactive
same,AC50,[7],71.4 µM (active)
same,outcome,[7],inactive
same,AC50,[5],42.4 µM (active)
same,outcome,[5],inactive
same,outcome,PGR (gene 5241) [9],inactive
same,outcome,[10],inactive
same,outcome,[11],inactive
same,outcome,PGR (gene 5241) [12],inactive
same,outcome,[13],inactive
CCC(C(N)=O)N1CCCC1=O (stereo not drawn),outcome,[1],inactive
same,outcome,[2],inactive
same,outcome,[4],inactive
same,outcome,[5],inactive
BrCCCCCCBr,outcome,[1],inactive
same,outcome,[8],inactive
same,outcome,[3],inactive
C[C@@H]1O[C@@H](O[C@@H]2C=C3CC[C@@H]4[C@H](CC[C@]5(C)[C@@H](c6ccc(=O)oc6)CC[C@]45O)[C@@]3(C)CC2)[C@H](O)[C@H](O)[C@H]1O,AC50,[1],0.00927 µM (active)
same,AC50,[8],0.0134 µM (active)
same,outcome,[3],inactive
same,AC50,[6],12.3 nM (active)
same,outcome,[4],inactive
same,AC50,[7],0.0108 µM (active)
same,outcome,[5],inactive
CC1=C2[C@H]3OC(=O)[C@@H](C)[C@@H]3CC[C@@]2(C)C=CC1=O,outcome,[1],inactive
same,outcome,[2],inactive
same,outcome,[6],inactive
same,outcome,[4],inactive
same,outcome,[7],inactive
same,outcome,[5],inactive
CCC1(c2ccccc2)C(=O)NC(=O)N(C(=O)c2ccccc2)C1=O (stereo not drawn),outcome,[1],inactive
same,outcome,[8],inactive
same,outcome,[3],inactive
same,outcome,[6],inactive
same,outcome,[4],inactive
same,outcome,[7],inactive
same,outcome,[5],inactive
